In PubChem BioAssay AID720540 (National Center for Advancing Translational Sciences (NCATS), 2013):
The whole screen tested about 1,300 compounds, of which about 460 (35%) were called active. Another 39% or so got no clear call; they are omitted. The list shows a part of the results. Values without a mark were called inactive. Calls come from the whole dose curve; as a rule, active = well fitted inhibition curve with a large enough effect; inconclusive = small, poorly fitted or top-dose-only effect; inactive = flat fitted curve, though single readings scatter.

molecular target: Protein phosphatase EYA2 (Homo sapiens) (UniProt O00167); experiment: qHTS for Inhibitors of the Phosphatase Activity of Eya2: Confirmatory Assay for Cherry-picked Compounds; conditions: purified EYA2 phosphatase activity, qHTS confirmation; series mostly up to 46.1 µM; activity change, negative = inhibition: at the top concentration; note: nearly all actives have a fitted effect of over 65% in size;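 for activity change, negative = inhibition: 0% = DMSO wells and -100% = EGTA control giving full inhibition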
Procedure, shortened: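 Eya2 (0.2 uM working solution) preincubated 10 min at room temperature with compound in pH 7.5 HEPES buffer with MgCl2, BSA, DTT. OMFP added (50 uM working solution), 10 min more; fluorescence 485/525 nm, normalized to EGTA and DMSO.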
Potency is the fitted concentration of half-maximal effect.

Chain of Protein phosphatase EYA2 (Homo sapiens) (O00167 whole entry, looked up): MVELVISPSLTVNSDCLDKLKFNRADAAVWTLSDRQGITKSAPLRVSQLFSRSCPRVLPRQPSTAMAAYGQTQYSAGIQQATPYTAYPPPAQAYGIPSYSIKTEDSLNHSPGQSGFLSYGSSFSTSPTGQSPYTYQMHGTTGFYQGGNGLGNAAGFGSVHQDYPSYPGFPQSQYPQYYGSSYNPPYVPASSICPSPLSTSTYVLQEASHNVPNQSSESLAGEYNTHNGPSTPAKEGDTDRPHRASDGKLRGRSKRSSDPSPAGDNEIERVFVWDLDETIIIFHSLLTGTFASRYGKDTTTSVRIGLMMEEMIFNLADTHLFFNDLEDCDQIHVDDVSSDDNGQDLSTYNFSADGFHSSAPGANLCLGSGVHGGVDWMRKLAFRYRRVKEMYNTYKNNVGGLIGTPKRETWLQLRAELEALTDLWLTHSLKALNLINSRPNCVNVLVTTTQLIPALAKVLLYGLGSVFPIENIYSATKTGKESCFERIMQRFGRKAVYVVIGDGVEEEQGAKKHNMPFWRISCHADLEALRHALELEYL

Structure (SMILES) | activity change, negative = inhibition [%] | Potency
O=C(NCc1ccco1)C1CC2CCC1C2 (stereo unspecified) | -4.68 | –
CCN(CC)c1ccc(NC(=O)c2ccc3c(c2)c(C)c(C)n3C)cc1 | – | 13.5 µM (active)
CC(C)c1cccc(-c2ccc3c(c2)S(=O)(=O)c2cccc(C(=O)O)c2C3=O)c1 | – | 21.3 µM (active)
Brc1ccc(CSc2ccc3nnc(-c4ccccn4)n3n2)cc1 | – | 19 µM (active)
O=C1/C(=C/C=C/c2ccco2)SC(=S)N1NS(=O)(=O)c1ccccc1 | – | 7.57 µM (active)
O=C(O)CSCc1nc2cccnc2n1C1CCCCC1 | -11.2 | –
COc1ccc(S(=O)(=O)N2CCC3CC2c2cc(N4CCOCC4)ccc23)cc1 (stereo unspecified) | 17.1 | –
Cc1ccc(-c2csc(N3CCN(CCCn4c(C(F)(F)F)nc5ccccc54)CC3)n2)cc1 | -22.1 | –
O=C(C[n+]1ccccc1)c1ccc(O)c(O)c1 | -16.6 | –
CN(C)c1ccc(N=Nc2ccnc3ccccc23)cc1 | – | 3.38 µM (active)
COC(=O)c1sc2cc(C(F)(F)F)cnc2c1-c1cccnc1 | -1.68 | –
CCN(Cc1cccc(S(=O)(=O)O)c1)c1ccc(C(=C2C=CC(=[N+](CC)Cc3cccc(S(=O)(=O)O)c3)C=C2)c2ccc(O)cc2S(=O)(=O)O)cc1 | – | 6.01 µM (active)
CCC(=O)Nc1ccc(-c2nnc(SCc3ccccc3)n2C)cc1 | -7.17 | –
CN1/C(=C\C=C2/SC(=S)NC2=O)C(C)(C)c2ccccc21 | – | 15.1 µM (active)
NC(N)=Nc1nc2cc([N+](=O)[O-])ccc2o1 | -25 | –
COC(=O)C(Sc1ccc(Cl)cc1)C1SC(=S)N(Cc2ccccc2)C1=O (stereo unspecified) | -27.9 | –
Cc1cnc2ccc(I)cc2c1/C=C/c1ccc(N(C)C)cc1 | – | 7.57 µM (active)
CCOC(=O)/C(C#N)=C/c1ccc(OC(=O)c2ccccn2)cc1 | – | 8.49 µM (active)
CCn1nc(C(=O)Nc2nc(-c3ccccn3)cs2)c2ccccc2c1=O | – | 4.26 µM (active)
Cc1cccc(NC2=C(NCCO)C(=O)c3ccccc3C2=O)c1 | – | 16.9 µM (active)
Cc1oc2c(Cl)c(Cl)c(O)c(CN(C)C)c2c1C(=O)c1ccc(Cl)cc1 | – | 19 µM (active)

Structure (SMILES) | activity change, negative = inhibition [%] | Potency
CC(=O)Oc1ccccc1C(=O)Oc1ccc(/C=N/n2cnnc2)cc1 | – | 16.9 µM (active)
COc1ccc(C(=O)Nc2ccc3c(c2)CCCN3C(=O)c2cccs2)c(OC)c1 | – | 8.49 µM (active)
CN(C)c1ccc(C2C=Cc3ccccc32)c2ccccc12 (stereo unspecified) | – | 9.53 µM (active)
COc1ccc(C(=O)Nc2cc(OC)c(NC(=O)Nc3ccccc3)cc2OC)cc1 | -25.1 | –
COC(=O)c1ccccc1NC1=C/C(=N\S(=O)(=O)c2cccs2)c2ccccc2C1=O | – | 1.69 µM (active)
CCOCCCNC(=O)c1cc2sc(Cl)cc2n1CC | -9.06 | –
CCOc1ccc(NC(=O)c2sccc2-n2cccc2)cc1 | -22.2 | –
CSc1nc(NCCOCCO)c2sc3nc(-c4ccco4)c4c(c3c2n1)CCC4 | – | 7.57 µM (active)
CCC(=O)NC(c1cccs1)c1cc(Cl)c2cccnc2c1O (stereo unspecified) | – | 1.51 µM (active)
CCOC(=O)N1CCC(NC(=O)c2cc3c(-c4ccccc4F)nn(C)c3s2)CC1 | -14.8 | –
COc1ccc(N(CC(=O)Nc2nc3ccc(C)cc3s2)S(=O)(=O)c2c(C)nn(C)c2C)cc1 | -25.2 | –
C[C@H](CCC(=O)NCC(=O)O)[C@H]1CC[C@H]2[C@@H]3[C@H](O)C[C@@H]4C[C@H](O)CC[C@]4(C)[C@H]3C[C@H](O)[C@]12C | -6.72 | –
O=C(O)c1cccc2cccc(-c3c4ccc(=O)c(O)c-4oc4c(O)c(O)ccc34)c12 | – | 3.79 µM (active)
S=C(NC1CC1)NC1CCCc2ccccc21 (stereo unspecified) | -11.4 | –
CC1C(c2ccccc2)=Nn2c(=O)n(-c3ccccc3)c(=O)n21 (stereo unspecified) | -2.7 | –
Oc1ccc(-c2nc3c4c(ncn3n2)-c2ccccc2CC42CCCC2)cc1 | -18.2 | –
CCN(CC)c1ccc(NC(=S)NC(=O)c2cccs2)cc1 | – | 13.5 µM (active)
c1ccc(-c2ccc(C3=Nn4c(nnc4-c4cc(-c5ccccc5)n[nH]4)SC3)cc2)cc1 | -22.5 | –
CN1/C(=C\C(=S)NC(=O)c2ccccc2Cl)C(C)(C)c2ccccc21 | – | 16.9 µM (active)
CCCSC1=N/C(=C\C=C\c2ccco2)C(=O)S1 | – | 9.53 µM (active)
O=[N+]([O-])c1ccccc1/C=C\C=N\N1CCN(c2ccccc2)CC1 | – | 9.53 µM (active)

Structure (SMILES) | activity change, negative = inhibition [%] | Potency
O=C(Oc1ccc(C(=S)N2CCOCC2)cc1Cl)c1ccccc1F | – | 8.49 µM (active)
COc1cc2c(cc1OC)-c1cc(Nc3ccc(F)cc3)nc(=O)n1CC2 | – | 2.39 µM (active)
O=C(O)c1cc(N2N=C(C(F)(F)F)/C(=C/C=C/c3ccco3)C2=O)ccc1Cl | – | 1.51 µM (active)
Cc1cc(C)c(C#N)c(Sc2nnnn2-c2ccccc2)n1 | -3.69 | –
Cn1ccc2c(N3CCCC3)cc3c(c21)C1CCC3C1 (stereo unspecified) | – | 21.3 µM (active)
O=c1cc2ncc(-n3cc([N+](=O)[O-])cn3)cn2[nH]1 | -10.2 | –
COc1ccc(NC(=O)CSc2ccc(-c3ccccn3)nn2)cc1OC | – | 3.79 µM (active)
CCOC(=O)c1sc(NC(=O)CSc2nc(O)c(Cc3ccccc3)c(=O)[nH]2)nc1C | – | 19 µM (active)
COc1ccccc1NC(=O)CCCCCN1C(=O)c2cccc3cccc(c23)C1=O | -15.8 | –
CCc1ccc2[nH]c3nc(SCC(=O)NCC4CCCO4)nnc3c2c1 (stereo unspecified) | – | 6.01 µM (active)
COc1ccccc1OCC(=O)Nc1ccc(C(=O)Nc2ccccc2C(=O)O)cc1 | – | 16.9 µM (active)
CSc1cccc(NC(=O)CCCOc2cc(=O)n(C)c3ccccc23)c1 | -27.4 | –
Cc1n[nH]c(=S)n(NC(=O)CC(=O)Nn2c(=S)[nH]nc(C)c2=O)c1=O | – | 1.51 µM (active)
Clc1ccc(-c2ccc(CNCc3ccccn3)o2)cc1 | – | 15.1 µM (active)
O=C(CCn1c(=O)oc2ccccc21)NCc1ccc2c(c1)OCO2 | -2.46 | –
CCNc1ccc2noc3c2c1C(=O)c1ccccc1-3 | – | 6.75 µM (active)
Cc1ccc(C(=O)Oc2ccc(N3C(=O)CCC3=O)c(C)c2)cc1 | – | 2.69 µM (active)
Cc1cc(NS(=O)(=O)c2ccc(NC(=O)c3cc4c(=O)n5ccccc5nc4s3)cc2)nc(C)n1 | – | 8.49 µM (active)
O=C(Nc1nc(-c2ccccn2)cs1)C1CC(=O)N(c2ccc3c(c2)OCCO3)C1 (stereo unspecified) | – | 7.57 µM (active)
